Data on seven compounds can be found in PubChem BioAssay (Tox21).

The nature of experiment [1]: Nuclear factor erythroid 2-related factor 2/antioxidant responsive element (Nrf2/ARE) small molecule agonists: qHTS cell viability counter screen in human keratinocytes (AID 1919968; active = well fitted curve in the direction sought with a large enough effect in the repeat runs; an effect the other way counts as inactive or inconclusive; also: nearly all actives have a fitted effect of over 55% in size; also: potency is read from the fitted curve at half-maximal effect). Summed up: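 Cytotoxicity was multiplexed with the Nrf2/ARE luciferase assay in the same wells. Stably transfected HaCaT keratinocytes were treated with test compounds for 23 h at 37 C. Cell viability was then measured by CellTiter-Fluor fluorescence.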
In general terms: In qHTS, concentration-response curves come from the screen itself.

Experiment [2] deals with Gonadotropin-releasing hormone receptor (Homo sapiens) (UniProt P30968). Description: Human gonadotropin-releasing hormone receptor (GnRHR) small molecule agonists, calcium flux assay in GnRHR-HEK293 cells (AID 1920063). Also: nearly all actives have a fitted effect of over 35% in size. In a few lines: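 Agonist activity was measured as intracellular calcium flux in HEK293 cells engineered to stably express human GnRHR. After dye loading for 1 hour at 37 C, compounds in DMSO were added and fluorescence was followed for 3 minutes.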
Gonadotropin-releasing hormone receptor (Homo sapiens), sequence (P30968 whole entry, looked up): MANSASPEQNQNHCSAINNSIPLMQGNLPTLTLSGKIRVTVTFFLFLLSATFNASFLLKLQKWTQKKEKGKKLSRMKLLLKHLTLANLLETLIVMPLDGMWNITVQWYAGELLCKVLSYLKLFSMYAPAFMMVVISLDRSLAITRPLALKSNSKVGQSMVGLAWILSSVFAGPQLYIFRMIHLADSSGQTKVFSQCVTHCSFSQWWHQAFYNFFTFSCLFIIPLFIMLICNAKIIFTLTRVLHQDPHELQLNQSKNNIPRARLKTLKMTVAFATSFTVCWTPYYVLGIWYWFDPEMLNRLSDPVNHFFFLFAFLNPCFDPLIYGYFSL

Experiment [3] has as its target KiSS-1 receptor (Homo sapiens) (UniProt Q969F8). The experiment can be described thus: Human kisspeptin (KISS1R) small molecule agonists, calcium flux assay in KISS1R-HEK293 cells (AID 1920064; active = well fitted curve in the direction sought with a large enough effect in the repeat runs; an effect the other way counts as inactive or inconclusive). In a few lines:
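Agonist activity is monitored as intracellular calcium rise in engineered HEK293 cells carrying human KISS1R. Cells are dye-loaded for 1 h at 37 C before compound addition, and fluorescence is recorded for 3 min.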

Experiment [4] can be described thus: G protein-coupled receptor (GPCR) small molecule agonists, calcium flux assay: HEK293 wild type cell line counter screen (AID 1920065). In a few lines:
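Seed cells, incubate 18 h (37 C, 5% CO2); add calcium dye, 1 h at 37 C; pin-transfer compounds, ATP control or DMSO; read fluorescence 480/540 nm each second for 3 min.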
(Calcium assays in cells follow changes in intracellular calcium, usually with a dye or a luminescent sensor.)

Experiment [5] can be described thus: p53 small molecule agonists, cell-based qHTS assay with human liver microsomes (AID 1963577).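 Also: p53 response element beta-lactamase reporter cells with liver microsomes plus NADPH.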 Summed up: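 HLM-supplemented p53RE-bla reporter assay: 16 h compound exposure at 37 C, microsomes and NADPH each 0.5 mg/mL final, read by fluorescence intensity.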
Experiment [6] is described as follows: p53 small molecule agonists, cell-based qHTS assay with rat liver microsomes (AID 1963578). In a few lines: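 Quantitative HTS of the Tox21 10K library: p53RE-bla cells, rat liver microsomes plus NADPH at 0.5 mg/mL final each, 16 h at 37 C, beta-lactamase fluorescence detection.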
Experiment [7] can be described thus: p53 small molecule agonists, cell-based qHTS assay with human liver microsomes: qHTS cell viability counter screen (AID 1963579). Also: nearly all actives have a fitted effect of over 45% in size. Summed up:
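Viability of p53RE-bla cells is measured as CellTiter-Glo luminescence following a 16 h, 37 C incubation with compound, liver microsomes from human donors and NADPH.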

Experiment [8] can be described thus: p53 small molecule agonists, cell-based qHTS assay with rat liver microsomes: qHTS cell viability counter screen (AID 1963580). Also: nearly all actives have a fitted effect of over 45% in size. Summed up:
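Cytotoxicity counter screen: intracellular ATP read by CellTiter-Glo luminescence in the p53 reporter wells. HCT-116 p53RE-bla cells were treated for 16 h at 37 C alongside rat liver microsomes and NADPH, each 0.5 mg/mL final.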

A short description of experiment [9]: p53 small molecule agonists, cell-based qHTS assay: qHTS cell viability counter screen (AID 1963581). Also: nearly all actives have a fitted effect of over 45% in size. In a few lines: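 Viability was counter-screened in parallel with the p53 agonist reporter by measuring intracellular ATP luminescence in the same HCT-116 p53RE-bla wells after 16 h compound treatment at 37 C.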
A short description of experiment [10]: p53 small molecule agonists, cell-based qHTS assay (AID 1963582; active = well fitted activation curve with a large enough effect in the signal ratio in the repeat runs, not every such curve was filed as active; the % refers to the signal ratio). In a few lines:
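Cells carrying a p53-responsive bla reporter are treated with test compounds for 16 h at 37 C; beta-lactamase activity is then detected with LiveBLAzer B/G FRET substrate after 2 h at room temperature.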

Experiment [11] deals with 5-hydroxytryptamine receptor 2A (Homo sapiens) (UniProt P28223). Description: 5-hydroxytryptamine receptor 2A (HTR2A) small molecule antagonists, cell-based qHTS assay (AID 1963586). Also: nearly all actives have a fitted effect of over 45% in size. In a few lines:
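CHO cells stably expressing human HTR2A were plated for 18 h at 37 C, then loaded with calcium dye for 1 h. Compounds were preincubated 5 min at room temperature before DOI (4 nM solution) was added. Kinetic fluorescence was read for 3 min.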

Experiment [12] shares this target. The experiment can be described thus: 5-hydroxytryptamine receptor 2A (HTR2A) small molecule agonists, cell-based qHTS assay (AID 1963587). Also: nearly all actives have a fitted effect of over 30% in size. In a few lines: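 Kinetic calcium-flux fluorescence (2 min, 1 sec intervals) after compound addition in agonist mode. HTR2A-CHO cells were cultured 18 h, then dye-loaded 1 h at 37 C.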
For experiment [13], the target named is Muscarinic acetylcholine receptor M1 (Homo sapiens) (UniProt P11229). The experiment can be described thus: Cholinergic receptor muscarinic 1 (CHRM1) small molecule antagonists, cell-based qHTS assay (AID 1963588). Also: nearly all actives have a fitted effect of over 40% in size. Summed up: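 Compounds were tested at 15 concentrations in three independent runs. Dye-loaded CHRM1-CHO cells were exposed 5 min at room temperature before stimulation by acetylcholine added at 50nM. Intracellular calcium was read kinetically on FDSS for 3 min.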
Muscarinic acetylcholine receptor M1 (Homo sapiens), sequence (P11229 whole entry, looked up): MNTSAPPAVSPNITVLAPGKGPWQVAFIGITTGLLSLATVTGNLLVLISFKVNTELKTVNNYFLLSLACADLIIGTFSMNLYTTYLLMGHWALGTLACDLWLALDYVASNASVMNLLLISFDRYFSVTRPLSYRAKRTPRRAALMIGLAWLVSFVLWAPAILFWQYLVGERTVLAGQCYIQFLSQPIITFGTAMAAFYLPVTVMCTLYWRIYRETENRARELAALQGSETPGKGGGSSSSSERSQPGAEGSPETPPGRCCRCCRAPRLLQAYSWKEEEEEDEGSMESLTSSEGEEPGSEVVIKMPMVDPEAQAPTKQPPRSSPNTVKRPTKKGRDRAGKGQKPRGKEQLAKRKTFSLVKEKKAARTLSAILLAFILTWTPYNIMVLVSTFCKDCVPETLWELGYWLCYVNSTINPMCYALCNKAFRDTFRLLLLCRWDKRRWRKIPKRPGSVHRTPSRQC

Experiment [14] can be described thus: cAMP Responsive Elements (CRE) small molecule antagonists, cell-based qHTS assay (AID 1963591; active = well fitted inhibition curve with a large enough effect in the signal ratio in the repeat runs, not every such curve was filed as active; the % refers to the signal ratio). Summed up:
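Cells (CRE-bla HEK 293T, DMEM with 10% dialyzed FBS and 25 mM HEPES) are seeded and incubated 18 h. Compounds are added with NKH477 agonist at 0.25 uM final for 3 h, then FRET substrate for 2 h.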

Experiment [15] deals with Beta-2 adrenergic receptor (Homo sapiens) (UniProt P07550). Description: Adrenergic beta2 receptor (ADRB2) small molecule antagonists, cell-based qHTS assay (AID 1963592). Also: series mostly up to about 92 µM; nearly all actives have a fitted effect of over 50% in size. In a few lines:
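Assay format: CHO-ADRB2 cells, 18-20hr seeding at 37C/5% CO2, then compound plus 1nM isoproterenol agonist mix for 0.5hr RT. Homogeneous time-resolved fluorescence cAMP detection after 1hr, expressed as 665/615 nm ratio.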

The target is the same in experiment [16]. Description: Adrenergic beta2 receptor (ADRB2) small molecule agonists, cell-based qHTS assay (AID 1963593).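 Also: CHO cells stably overexpressing human ADRB2.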 In a few lines:
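CHO cells stably over-expressing ADRB2 were plated overnight at 37C, then dosed with compounds plus a stimulation mix containing 100uM IBMX and 25uM Ro-20-1724 for 0.5hr at room temperature. cAMP was measured by HTRF competition, 1hr.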

The target of experiment [17] is D(2) dopamine receptor (Homo sapiens) (UniProt P14416). The experiment can be described thus: Dopamine D2 receptor (DRD2) small molecule agonists, cell-based qHTS assay (AID 1963594). Also: nearly all actives have a fitted effect of over 35% in size. Summed up:
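cAMP accumulation in DRD2-HEK293 cells measured by HTRF after 1 h detection; compounds added 10 min before NKH477 (200nM […]) forskolin-analogue stimulation, 30 min at room temperature, with Ro20-1724 present at 0.1 mM final.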

For experiment [18] the target is unchanged. The experiment can be described thus: Dopamine D2 receptor (DRD2) small molecule antagonists, cell-based qHTS assay (AID 1963595; active = well fitted inhibition curve with a large enough effect in the signal ratio in the repeat runs, with a control signal flat; the % refers to the signal ratio). In a few lines:
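Stable D2 receptor HEK293 line, 24 h after seeding. Compound preincubated 10 min, then quinpirole (12 nM) with forskolin analogue NKH477 (200 nM), 30 min, room temperature. Detection by time-resolved FRET of cAMP.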

The target of experiment [19] is Muscarinic acetylcholine receptor M1 (Homo sapiens) (UniProt P11229). Description: Cholinergic receptor muscarinic 1 (CHRM1) small molecule agonists, cell-based qHTS assay (AID 1963589). Also: nearly all actives have a fitted effect of over 35% in size. Summed up: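 Cells were plated and incubated 18 h at 37 C/5% CO2, loaded with calcium dye for 1 h at 37 C, then treated with compounds in DMSO. Fluorescence was recorded kinetically at 1 sec intervals.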

Experiment [20] in a line: cAMP Responsive Elements (CRE) small molecule agonists, cell-based qHTS assay (AID 1963590). Summed up: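 Cells carrying a CRE-driven beta-lactamase reporter (HEK 293T) are seeded, incubated overnight (18 h), and treated with test compounds for 3 h at 37 C; reporter activity is then detected with a FRET substrate after 2 h at room temperature.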

A number with no mark means an inactive call. Inconclusive results are not listed. Activity calls are given as the source filed them. Unless noted, calls follow the shape of the full dose curve.

D(2) dopamine receptor (Homo sapiens), sequence (P14416 whole entry, looked up): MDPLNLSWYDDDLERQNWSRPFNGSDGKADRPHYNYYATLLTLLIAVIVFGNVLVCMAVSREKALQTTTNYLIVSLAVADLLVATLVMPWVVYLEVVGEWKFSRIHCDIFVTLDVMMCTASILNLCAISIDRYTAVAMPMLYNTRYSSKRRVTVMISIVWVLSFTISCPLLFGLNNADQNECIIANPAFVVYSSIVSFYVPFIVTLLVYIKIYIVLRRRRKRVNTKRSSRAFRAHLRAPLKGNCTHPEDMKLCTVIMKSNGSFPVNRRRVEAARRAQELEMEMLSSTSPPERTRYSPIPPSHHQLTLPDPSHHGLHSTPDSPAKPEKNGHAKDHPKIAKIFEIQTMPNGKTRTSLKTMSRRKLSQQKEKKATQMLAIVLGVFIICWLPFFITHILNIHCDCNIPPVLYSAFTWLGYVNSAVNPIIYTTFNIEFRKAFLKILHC
KiSS-1 receptor (Homo sapiens), sequence (Q969F8 whole entry, looked up): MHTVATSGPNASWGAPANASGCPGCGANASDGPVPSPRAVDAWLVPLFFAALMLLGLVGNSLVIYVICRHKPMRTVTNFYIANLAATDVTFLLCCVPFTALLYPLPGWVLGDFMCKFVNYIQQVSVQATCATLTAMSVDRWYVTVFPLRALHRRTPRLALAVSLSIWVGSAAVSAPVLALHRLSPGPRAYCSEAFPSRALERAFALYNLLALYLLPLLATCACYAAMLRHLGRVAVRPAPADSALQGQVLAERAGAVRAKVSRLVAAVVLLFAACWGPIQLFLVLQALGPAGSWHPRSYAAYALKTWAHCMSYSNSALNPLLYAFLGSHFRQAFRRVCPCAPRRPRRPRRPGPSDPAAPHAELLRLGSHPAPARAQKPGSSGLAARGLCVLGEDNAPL
5-hydroxytryptamine receptor 2A (Homo sapiens), sequence (P28223 whole entry, looked up): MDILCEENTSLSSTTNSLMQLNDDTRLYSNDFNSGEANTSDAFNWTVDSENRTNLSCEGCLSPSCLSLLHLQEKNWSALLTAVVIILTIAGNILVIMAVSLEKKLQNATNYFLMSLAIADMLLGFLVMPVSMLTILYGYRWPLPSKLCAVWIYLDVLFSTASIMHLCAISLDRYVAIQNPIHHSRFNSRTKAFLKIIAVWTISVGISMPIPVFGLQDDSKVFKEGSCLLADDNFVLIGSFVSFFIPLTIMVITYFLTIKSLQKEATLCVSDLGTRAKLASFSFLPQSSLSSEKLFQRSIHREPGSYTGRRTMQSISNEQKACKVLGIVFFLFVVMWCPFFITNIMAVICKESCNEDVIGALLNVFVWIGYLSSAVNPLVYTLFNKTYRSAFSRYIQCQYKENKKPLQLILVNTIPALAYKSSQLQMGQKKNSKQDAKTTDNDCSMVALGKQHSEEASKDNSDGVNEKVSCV
Beta-2 adrenergic receptor (Homo sapiens), sequence (P07550 whole entry, looked up): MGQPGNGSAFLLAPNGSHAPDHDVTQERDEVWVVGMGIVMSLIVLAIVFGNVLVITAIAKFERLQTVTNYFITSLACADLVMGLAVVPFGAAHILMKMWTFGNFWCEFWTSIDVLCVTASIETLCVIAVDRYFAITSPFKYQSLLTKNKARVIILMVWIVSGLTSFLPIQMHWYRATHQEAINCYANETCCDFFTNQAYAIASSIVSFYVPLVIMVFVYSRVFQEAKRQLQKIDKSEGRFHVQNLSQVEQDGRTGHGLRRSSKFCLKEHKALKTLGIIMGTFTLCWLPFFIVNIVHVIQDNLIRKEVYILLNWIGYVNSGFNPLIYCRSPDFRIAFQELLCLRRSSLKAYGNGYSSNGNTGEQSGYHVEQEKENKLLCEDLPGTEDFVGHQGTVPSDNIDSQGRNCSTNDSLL

Regarding `CCN(CC)c1ccc(N=Nc2ccccc2)cc1`, the Potency result in experiment [1], in experiment [2], in [3], in experiment [4], in [5] and in experiment [6] was “inactive” each time. The Potency result in experiment [7], in experiment [8], in experiment [9], in [10], in experiment [11] and in experiment [12] was “inactive” throughout. Besides, the Potency result in experiment [13], in [14], in experiment [15], in experiment [16], in experiment [17] and in [18] was “inactive” throughout.

Turning to `O=C(c1ccc(O)cc1)c1ccc(O)c(O)c1O`, the Potency result in experiment [1], in [2], in experiment [3], in [4], in experiment [5] and in experiment [6] was “inactive” each time. The Potency entry in [7], in [8], in experiment [9], in experiment [10], in experiment [12] and in experiment [13] was “inactive” in each case. Moreover, the Potency entry in experiment [19] is “inactive”.

Regarding `CC(=O)[O][Al]`, the Potency entry in experiment [1], in experiment [2], in [3], in [4], in experiment [5] and in experiment [6] was “inactive” each time. Further, the Potency entry in experiment [7], in [8], in [9], in experiment [11], in [12] and in experiment [13] was “inactive” in each case. The Potency result in [19], in experiment [20], in experiment [14], in experiment [15], in experiment [16] and in experiment [17] was “inactive” each time. In addition, the Potency entry in experiment [18] was “inactive”.

Turning to `CCN1CCOCC1`, the Potency entry in [1], in experiment [2], in experiment [3], in experiment [4], in experiment [5] and in [6] was “inactive” throughout. Further, the Potency entry in [7], in experiment [8], in experiment [9], in experiment [11], in [12] and in [13] was “inactive” throughout. For the same compound, the Potency result in [19], in experiment [20], in experiment [14], in experiment [15], in experiment [16] and in experiment [18] was “inactive” each time.

`C/C(=C(/OCCOc1ccc(Cl)cc1)c1ccc(Cl)cc1Cl)n1ccnc1`: the Potency in experiment [1] was 13.3 µM (active). Also, the Potency entry in experiment [2], in [3], in [4], in [5], in experiment [6] and in [7] was “inactive” throughout. Also, the Potency result in experiment [8], in experiment [9], in experiment [10], in experiment [12], in experiment [19] and in experiment [20] was “inactive” in each case. Moreover, the Potency entry in [14], in experiment [15], in experiment [16], in [17] and in experiment [18] was “inactive” each time.

For `CC(=O)c1c(C)c([N+](=O)[O-])c(C(C)(C)C)c([N+](=O)[O-])c1C`, the Potency result in experiment [1], in experiment [2], in experiment [3], in experiment [4], in experiment [5] and in experiment [6] was “inactive” each time. The Potency result in experiment [7], in experiment [8], in experiment [9], in experiment [10], in [11] and in experiment [12] was “inactive” in each case. For the same compound, the Potency result in [19], in experiment [14], in experiment [15], in experiment [16], in [17] and in experiment [18] was “inactive” throughout.

As for `C[Si](Cl)(c1ccccc1)c1ccccc1`, the Potency entry in [1], in [2], in experiment [3], in experiment [4], in [5] and in [6] was “inactive” throughout. In addition, the Potency entry in experiment [7], in [8], in [9], in [10], in experiment [11] and in [13] was “inactive” each time. Besides, the Potency result in experiment [19], in [15] and in experiment [18] was “inactive” in each case.
